Source: PubChem
S2 tox: cell viability loss in ATXN counter-screen; S2 cells (HEK-293 line with an ATXN2-luciferase reporter) viability, CellTiter-Fluor protease fluorescence, 24 h; Potency, µM (doses to about 56.7 µM), actives largely listed as cytotoxic; 0.49% of 400,000 active; further: nearly all actives have a fitted effect of over 40% in size
ATXN2 expr inh: inhibitors of ATXN2 expression; HEK-293 ATXN2-luciferase reporter, luminescence, 24 h; Potency, µM (series often up to 57 µM), without a hit: at the highest dose activity change, negative = inhibition, hits mostly inhibitors; 0.72% of 360,000 active; AID 1745845; further: on the % scale 0 is the no-effect control and ±100 the full control effect; nearly all actives have a fitted effect of over 55% in size
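qHTS (up to 57 uM final) was run with 24 h compound exposure of reporter cells at 37 °C. Each well was multiplexed: SteadyGlo luminescence measured ATXN2-luciferase expression after a fluorogenic Gly-Phe-AFC viability readout (25 uM final).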
TGFb SMAD3 inh: inhibitors of TGF-b signaling. HepG2 CAGA-GFP TGF-b/SMAD3 reporter, GFP fluorescence, 18 h; TGF-beta stimulated, 500 pg/mL final. 1.2% of 410,000 active. Potency, µM (top dose mostly 46.1 µM), inactives show at the top dose activity, negative = inhibition, hits mostly inhibitors; further: on the % scale 0 is the no-effect control and ±100 the full control effect; nearly all actives have a fitted effect of over 65% in size
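First, reporter cells (HEPG2 CAGA-GFP) rested 2 h at 37 degrees C. Next, compounds were pinned in and TGF-beta added to 500 pg/mL final. After 18 h, GFP was imaged per cell and summed per well.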
KB-3-1 tox: KB-3-1 parental cell cytotoxicity | KB-3-1 viability, CellTiter-Glo ATP luminescence, 72 h | AID 1347075 | Potency, µM (series often up to 46.1 µM), actives largely listed as cytotoxic | 1.4% of 400,000 active; further: on the % scale 0 is the no-effect control and ±100 the full control effect; nearly all actives have a fitted effect of over 60% in size
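Cytotoxicity measured as CellTiter-Glo luminescence after 72 h at 37 C. Compound titrations were pinned onto drug-naive KB-3-1 parental adenocarcinoma cells grown in DMEM with 10% FBS, and normalized data fitted to concentration-response curves.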
KB-V1 MDR tox: KB-V1 MDR subline cytotoxicity | KB-V1 MDR cells viability, CellTiter-Glo, 72 h | Potency, µM (highest dose often 46.1 µM), usual class: cytotoxic | 3.4% of 400,000 active | AID 1347076; further: on the % scale 0 is the no-effect control and ±100 the full control effect; nearly all actives have a fitted effect of over 60% in size
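qHTS viability screen in drug-selected KB-V1 MDR cells: 72 h compound treatment at 37 degrees C, ATP luminescence end point.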
HepG2 viability: counter-screen for TGF-b inhibitors: cytotoxicity in HepG2 cells; HepG2 CAGA-GFP viability, ATP luminescence, 18 h; Potency, µM (titrated, usually from 46.1 µM), for the others: top-dose activity change, negative = cytotoxicity, most hits filed as cytotoxic; 0.76% of 410,000 active; AID 588856
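HepG2 CAGA-GFP cells (1000/well, DMEM with 1% FBS) received compound, then TGF-beta at 500 pg/mL final, and were incubated 18 hours at 37 degrees C. Viability was read by CellTiter-Glo luminescence. Media-only wells were set as complete cell-killing and DMSO as no toxicity.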
Starred values were filed as active, the others as inactive; [ ] = dose if it differs, or a comment. An excerpt weighted towards active compounds, which were near 5.9% of everything screened. The call rests on the fitted dose curve; in most records, active means well fitted curve in the direction sought with a large enough effect; inconclusive means small, poorly fitted or top-dose-only effect, or another doubt; inactive means no such curve, though single readings can be large; an effect the other way counts as inactive or inconclusive. Potency means the concentration at half of the fitted maximal effect.

For O=C([C@H]1O[C@@H](n2ccc(=O)[nH]c2=O)[C@H](O)[C@@H]1O)N(CCC1=CCCCC1)CC1CC1 the results were S2 tox inactive, ATXN2 expr inh 5%, TGFb SMAD3 inh 4%, KB-3-1 tox inactive, KB-V1 MDR tox inactive and HepG2 viability -10%.
Cc1cc(OCC(=O)N2CCC(c3nc4ccccc4s3)CC2)ccc1Cl was read as S2 tox inconclusive, ATXN2 expr inh inconclusive, TGFb SMAD3 inh 10µM*, KB-3-1 tox inactive, KB-V1 MDR tox inconclusive and HepG2 viability -10%.
Screening CCCNC(=O)c1c(NC(=O)c2ccc(C)cc2)sc2c1CCCCC2 returned S2 tox inconclusive, ATXN2 expr inh 8%, TGFb SMAD3 inh 5%, KB-3-1 tox inactive, KB-V1 MDR tox inactive and HepG2 viability 3%.
CCCCCCCCCCCCN1[C@@H](CC(=O)O)c2cc(C(F)(F)F)ccc2S1(=O)=O was read as S2 tox inconclusive, ATXN2 expr inh -22%, TGFb SMAD3 inh inconclusive, KB-3-1 tox inactive, KB-V1 MDR tox inactive and HepG2 viability -70%.
CCSc1ccccc1C(=O)Nc1nc2ccccc2c(=O)[nH]1 was read as ATXN2 expr inh -2%[11.3 µM], TGFb SMAD3 inh 13%, KB-3-1 tox inactive, KB-V1 MDR tox 18µM* and HepG2 viability -1%.
`CC(C)CC1C(=O)N(Cc2cn(CCC3OCCO3)nn2)CCS(=O)(=O)N1Cc1ccc(-c2ccc(Cl)c(Cl)c2)cc1` (centres undefined) gave ATXN2 expr inh inconclusive, TGFb SMAD3 inh 11µM*, KB-3-1 tox inactive, KB-V1 MDR tox inactive and HepG2 viability -56%.
`Cc1ccc(C(=O)N(Cc2cc3cccc(C)c3nc2N2CCC(O)CC2)C2CC2)cc1` gave S2 tox inactive.
COc1ccc(-n2ccn(Cc3ccccc3Cl)c(=O)c2=O)cc1OC was read as TGFb SMAD3 inh -1% and HepG2 viability 2%.
Screening Cc1ccc(C)c(NC(=O)Cn2c(=O)n(Cc3nc(C)no3)c(=O)c3cc4c(cc32)OCO4)c1 returned S2 tox inactive, ATXN2 expr inh 7%, TGFb SMAD3 inh 2%, KB-3-1 tox inactive, KB-V1 MDR tox inactive and HepG2 viability 15%.
For C=CCn1c(SCc2ccc(C#N)cc2)nnc1-c1ccccc1 the results were S2 tox inactive, ATXN2 expr inh -2%, TGFb SMAD3 inh 0%, KB-3-1 tox inactive, KB-V1 MDR tox 9.2µM* and HepG2 viability -1%.
For Cn1c(SCC(=O)Nc2cccc(Br)c2)nnc1-c1cc2ccccc2o1 the results were S2 tox inconclusive, ATXN2 expr inh inconclusive, TGFb SMAD3 inh -14%, KB-3-1 tox inactive, KB-V1 MDR tox 16µM* and HepG2 viability -1%.
`CN(Cc1ccccc1)C(=S)Nc1ccc(OC(F)F)cc1` gave S2 tox inactive, ATXN2 expr inh 27%, TGFb SMAD3 inh -6%, KB-3-1 tox inactive, KB-V1 MDR tox 15µM* and HepG2 viability -28%.
Screening CC(C)(C)OC(=O)N1CCC(c2c(C(=O)NCCN3CCc4ccccc4C3)cnn2-c2ccc(F)cc2)CC1 returned S2 tox inactive, ATXN2 expr inh -13%, TGFb SMAD3 inh inconclusive, KB-3-1 tox inactive, KB-V1 MDR tox inactive and HepG2 viability -56%.
COc1ccc(C(=O)N/N=C/c2ccc(N(C)c3ccccc3)cc2)cc1 was read as S2 tox inactive, ATXN2 expr inh 27µM*, TGFb SMAD3 inh 0%, KB-3-1 tox inactive, KB-V1 MDR tox inactive and HepG2 viability -17%.
Screening Cc1cc(C)cc(N2CC(O)=C(c3nc4ccccc4c(=O)[nH]3)C2=N)c1 returned S2 tox inactive, ATXN2 expr inh 1%, TGFb SMAD3 inh -22%, KB-3-1 tox 15µM*, KB-V1 MDR tox inconclusive and HepG2 viability -8%.
For O=C(COC(=O)c1ncc(Cl)c(Cl)c1Cl)Nc1ccc(Cl)cn1 the results were S2 tox inactive, ATXN2 expr inh -7%, TGFb SMAD3 inh -11%, KB-3-1 tox inactive, KB-V1 MDR tox inactive and HepG2 viability 1.4µM*.
For Cc1cccc(NC(=S)/N=C(\N)Nc2nc(C)c3cc(C)ccc3n2)c1 the results were S2 tox inconclusive, ATXN2 expr inh -22%, TGFb SMAD3 inh inconclusive, KB-3-1 tox inactive, KB-V1 MDR tox 23µM* and HepG2 viability 4%.
For COc1ccccc1/C=C/c1onc(C)c1S(=O)(=O)N1CCC(C(=O)NC2CCCCCC2)CC1 the results were S2 tox inactive, ATXN2 expr inh 5%, TGFb SMAD3 inh 6%, KB-3-1 tox inactive, KB-V1 MDR tox inactive and HepG2 viability -2%.
CCc1ccc(NC(=O)c2ccc(F)c(S(=O)(=O)N(C)C3CCCCC3)c2)cc1 was read as TGFb SMAD3 inh -9% and HepG2 viability 1%.
CC(C)OCCCNC(=O)c1c(N)n(/N=C/c2cccs2)c2nc3ccccc3nc12 was read as S2 tox inactive, ATXN2 expr inh 2%, TGFb SMAD3 inh 2%, KB-3-1 tox inactive, KB-V1 MDR tox inconclusive and HepG2 viability -5%.
CCCCCC(=O)N/N=C/c1ccc([N+](=O)[O-])o1 was read as S2 tox inactive, ATXN2 expr inh -26%, TGFb SMAD3 inh inconclusive, KB-3-1 tox inactive, KB-V1 MDR tox inactive and HepG2 viability 10µM*.
Screening Fc1ccc(/C=N/Nc2nccnc2Cl)cc1 returned S2 tox inactive, ATXN2 expr inh 31%, TGFb SMAD3 inh inconclusive, KB-3-1 tox inconclusive, KB-V1 MDR tox inactive and HepG2 viability 10µM*.
Screening CC1=C/C(=C(\c2cc(C)c(O)c(Br)c2)c2ccccc2S(=O)(=O)O)C=C(Br)C1=O returned S2 tox 11µM*, ATXN2 expr inh inconclusive, TGFb SMAD3 inh -15%, KB-3-1 tox inconclusive, KB-V1 MDR tox inconclusive and HepG2 viability -39%.
For C=CCN(CC=C)C(=O)Nc1cc(Cl)ccc1OC the results were S2 tox inactive, ATXN2 expr inh 1%, TGFb SMAD3 inh 8%, KB-3-1 tox inactive, KB-V1 MDR tox 15µM* and HepG2 viability -10%.
For CCN(CC)CCCNc1cc(C)nc2cc(-c3cccs3)nn12 the results were S2 tox inconclusive, ATXN2 expr inh -15%, TGFb SMAD3 inh -8%, KB-3-1 tox inactive, KB-V1 MDR tox inactive and HepG2 viability -12%.
`CC(C)NC(=O)c1ccc2sc([C@@H]3O[C@H](CO)[C@H](O)[C@H](O)[C@H]3O)nc2c1` gave S2 tox inactive, ATXN2 expr inh 18%, TGFb SMAD3 inh 0%, KB-3-1 tox inactive, KB-V1 MDR tox inactive and HepG2 viability 6%.
